Assay results reported in PubChem BioAssay (NCI).
The panel holds about 83,000 compounds, 20% with a hit somewhere; the sample as a whole holds those more often.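 A percent growth of 40 corresponds to 60% growth inhibition; 0 means no net growth; -100 means all cells died. Active threshold: below 10.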 A number with no mark means an inactive call. Activity calls are given as the source filed them.

What was measured:
Assay in all cases: NCI-60 one-dose screen, 48 h (100 = growth as untreated, 0 = no growth, -100 = all killed)
Details in all cases: 10 µM unless noted
SK-MEL-2 melanoma = system: SK-MEL-2 melanoma
EKVX NSCLC = system: EKVX NSCLC
SN12C renal = system: SN12C renal
UO-31 renal = system: UO-31 renal
TK-10 renal = system: TK-10 renal
ACHN renal = system: ACHN renal
CAKI-1 renal = system: CAKI-1 renal
CCRF-CEM leukemia = system: CCRF-CEM leukemia
MOLT-4 leukemia = system: MOLT-4 leukemia

| SMILES | growth (SK-MEL-2 melanoma) | growth (EKVX NSCLC) | growth (SN12C renal) | growth (UO-31 renal) | growth (TK-10 renal) | growth (ACHN renal) | growth (CAKI-1 renal) | growth (CCRF-CEM leukemia) | growth (MOLT-4 leukemia) |
| --- | --- | --- | --- | --- | --- | --- | --- | --- | --- |
| CCOc1ccc(/C=N/Nc2cc(C)nc3ccc(Cl)cc23)cc1 | 91% | 81.7% | -26% (active) | 47.6% | 121% | 51.2% | 78.2% | 0.25% (active) | -30.5% (active) |
| COC(=O)C1=C(C(=O)ONCCN(C)C)C2C=CC1(C(Cc1ccccc1)Nc1ccc(F)cc1)O2 (stereo unspecified) | 97% | 102% | 87% | 81% | 65.4% | -18.8% (active) | 88% | 2.02% (active) | 30.6% |
| CC(=O)N1c2ccccc2NC2=C(C(=O)N(Cc3ccccc3)C2(C)C)C1c1ccco1 (stereo unspecified) | 16.9% | 35.4% | 35.9% | 52.5% | 54.9% | 33.5% | 43% | 24.1% | 28.6% |
| CN1C(=O)N(C)C2NC(N/N=C/c3ccccc3)=NC21 (stereo unspecified) | 108% | 98.7% | 98.5% | 92.7% | 100% | 102% | 88.8% |  | 103% |
| Cc1cccc(C)c1-c1cc(Cc2ccc(Cl)cc2)c(=O)[nH]n1 | 114% | 92.8% | 89.5% | 52.5% | 114% | 112% | 146% |  | 74.3% |
| COc1cccc(NC(=O)c2cccc(-c3cc(=O)c4c(OC)c(OC)c(OC)cc4o3)c2)c1 | 75.7% | 81.3% | 62.3% | 31.6% | 78.8% | 62.5% | 74.7% | 40.5% | 48.5% |
| COc1cc2nc(-c3ccc(C(F)(F)F)cc3)cc(OCCN3CCCC3)c2cc1OC | 105% | 68.8% | 72.2% | 54.2% | 92.9% | 84.1% | 68.7% | 77.8% | 74.2% |
| COc1cc(CCNc2nc3cc(N)cc(N)c3nc2-c2ccccc2)cc(OC)c1 | -3.81% (active) | 57.6% | -77.7% (active) | 39% | 104% | 52.3% | 184% |  | -66.5% (active) |
| CCN1C(=O)N(CC)C2NC(SC)=NC21 (stereo unspecified) | 111% | 97.6% | 95.9% | 89.7% | 115% | 99.8% | 87.9% |  | 102% |
| C[C@H]1[C@H](C)CC[C@]2(CO)CC[C@]3(C)C(=CC[C@@H]4[C@@]5(C)CCCNC(C)(C)[C@@H]5CC[C@]43C)[C@H]12 | 13.1% | 19.4% | -1.54% (active) | 12.5% | 23% | -66.3% (active) | 16.4% |  | -45.6% (active) |
| N#Cc1cc(-c2nc3ccccc3s2)c(=O)n(NS(=O)(=O)c2ccc(Cl)cc2)c1N | 102% | 100% | 97.8% | 70.4% | 139% | 95.5% | 80.5% | 107% | 107% |
| Cc1ccc(Nc2cc(=S)nc(N)[nH]2)cc1C | 99.9% | 79% | 92.4% | 81.4% | 144% | 91.2% | 90.5% | 112% | 97.4% |
| CC(=O)c1cccc(NS(=O)(=O)c2cccc(C(=O)Nc3ccc(Br)cc3)c2)c1 | 50.6% [25 µM] | 27.1% [25 µM] | 58% [25 µM] | 41% [25 µM] | 80.7% [25 µM] | 61.5% [25 µM] | 39.6% [25 µM] | 47.7% [25 µM] | 38.7% [25 µM] |
| Cc1c(C(=O)NO)sc2ncnc(Nc3ccc(NC(=S)Nc4ccccc4)cc3)c12 | 104% | 93.6% | 101% | 85.1% | 106% | 105% | 96.6% |  | 111% |
| COc1cc(-c2cc(=O)oc3cc(O)ccc23)cc(OC)c1OC | 101% | 89.8% | 79% | 72.2% | 110% | 89.3% | 74% |  | 92.9% |
| COc1ccc(/C=N/C2=C(C#N)C(c3ccccc3[N+](=O)[O-])c3ccc4ccccc4c3O2)cc1 (stereo unspecified) | 92.8% | 72.1% | 91.6% | 64.8% | 182% | 90.8% | 68.3% |  | 89.5% |
| CC(C)C1C2=C(NCCN1C(=O)Cc1ccccc1)C(C)(C)N(Cc1ccccc1)C2=O (stereo unspecified) | 94.3% | 94.5% | 98.5% | 87.3% | 97.3% | 101% | 84.2% |  | 96.8% |
| Fc1ccc(-n2cc(COc3ncnc4sc5c(c34)CCCC5)nn2)cc1Cl | 103% | 94.1% | 98.7% | 82.3% | 113% | 102% | 92.7% |  | 98.8% |
| CCCNC(=O)Oc1ccc(/C(=C(\C)c2ccccc2)c2ccc(OCCN3CCCCC3)cc2)cc1 | 90.6% | 82.2% | 71.4% | 46.5% | 90.2% | 91% | 65.8% | 72.2% | 60.1% |
